Each structure is given as a SMILES string. A number with no mark means an inactive call. No rule for the calls is given here.

The experiment deals with Pantothenate synthetase (Mycobacterium tuberculosis (strain ATCC 25618 / H37Rv)) (UniProt P9WIL5). The experiment in a line: Recombinant Mtb pantothenate synthetase (PanC) inhibitors, coupled enzyme, confirmatory (AID 375).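 Also: 0% = full reaction with vehicle and 100% = no enzyme background.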 The following applies: coupled enzyme assay; at 10 µM, hits give high values.
Chain of Pantothenate synthetase (Mycobacterium tuberculosis (strain ATCC 25618 / H37Rv)) (P9WIL5 whole entry, looked up): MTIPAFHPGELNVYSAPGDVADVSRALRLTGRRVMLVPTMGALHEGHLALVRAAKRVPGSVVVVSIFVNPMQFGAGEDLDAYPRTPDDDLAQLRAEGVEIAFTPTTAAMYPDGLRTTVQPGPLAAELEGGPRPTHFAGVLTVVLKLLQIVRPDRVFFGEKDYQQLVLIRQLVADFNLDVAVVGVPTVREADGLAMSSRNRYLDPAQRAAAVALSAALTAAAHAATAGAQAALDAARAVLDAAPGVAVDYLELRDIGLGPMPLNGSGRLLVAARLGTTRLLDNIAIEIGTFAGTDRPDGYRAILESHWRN
One may read the inhibition as the change of the read-out against control, counted positive when it falls. On to `Cc1cc(C)n(-c2ccc3cccc(NS(C)(=O)=O)c3n2)n1`, for which the inhibition was 0%.
Under `Cc1cc(Cl)c(S(=O)(=O)Nc2ccc3c(c2)OCCO3)cc1OCC(N)=O` stands 0%; under `CCCCOc1ccc(OCCCN2CCOCC2)cc1`, 2%.
Under `N#C[C@@H]1[C@@H]2C(=O)N(c3ccc4c(c3)OCCO4)C(=O)[C@@H]2C2c3ccccc3C=CN21` (some centres not stated) stands 2%.
As for `O=C(Nc1ccc(-c2nc3ncccc3o2)cc1)c1ccc(Br)o1`, the figure is 15%; as for `Cn1cnc2c1c(=O)n(Cc1cccc(Br)c1)c(=O)n2C`, 1%; as for `CCOC(=O)N1CCN(C(=O)CSc2nnc(-c3cccc(Cl)c3)o2)CC1`, 0%.
Take `NC(=O)CSc1nnc(-c2ccc(O)cc2)n1Cc1ccco1`: the inhibition is 0%.
Under `c1ccc(Cn2nnc3c(N4CCCCCC4)ncnc32)cc1` stands 7%.
Under `COCCn1c(=O)[nH]c2cc(C(=O)NCCCN3CCN(c4ccc(F)cc4)CC3)ccc2c1=O` stands 0%; under `O=c1[nH]cnc2c1C1(CCCC1)Cc1ccccc1-2`, 0%.
As for `O=C(COC(=O)c1cccc(S(=O)(=O)N2CCc3ccccc32)c1)NC1CCS(=O)(=O)C1` (configuration not stated), the figure is 0%; as for `CCOC(=O)c1cnc(SCC)[nH]c1=O`, 0%.
Regarding `O=C(NC1CCCc2ccccc21)c1ccc(CNc2c(N3CCOCC3)c(=O)c2=O)cc1` (configuration not stated), the inhibition is 0%.
Consider `COc1cccc(-c2nnc(NC(C)=O)o2)c1`, for which the inhibition was 0%.
Under `Cc1cnc(C(=O)Nc2nnc(C(C)C)s2)cn1` stands 0%.
Under `O=C(CCSc1ccccc1)N1CCN(C(=O)c2ccco2)CC1` stands 0%.

The values above are taken from PubChem BioAssay.
